Assay outcomes: PubChem BioAssay, NMMLSC
Compounds with a hit are over-represented: about 1.1% of the library has one in this group of screens.
AGP1-GFP MLPCN: modulators of AGP1-GFP expression in yeast TOR pathway, primary screen, cell-based, multiplex flow cytometry, S. cerevisiae, MLPCN library; actives 0.02% (n = 320,000); 3 h; GFP as percent of DMSO wells; GFP response vs DMSO, % at 10 µM;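 active means GFP response relative to DMSO above a set limit, near screen average plus 3 SD, cut at about 150% in these data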;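 further: median GFP channel fluorescence of the gated AGP1 strain per well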
RPL19A-GFP yeast: RPL19A-GFP expression modulators in yeast, primary screen, cell-based, S. cerevisiae, multiplex flow cytometry, MLPCN. S. cerevisiae RPL19A-GFP strain, 3 h; active compounds read low. percent response vs DMSO, % at 10 µM. actives 0.3% (n = 330,000);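 active means percent response vs DMSO below 50%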;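 further: median channel GFP fluorescence of the barcoded RPL19A-GFP strain; ratio of sample median GFP to plate DMSO average so 100% = DMSO; lower means less RPL19A-GFP as with rapamycin TOR inhibition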
CIT2 TOR yeast: modulators of CIT2-GFP expression in yeast, primary screen, S. cerevisiae, GFP fusion, multiplex flow cytometry, MLPCN library; S. cerevisiae CIT2-GFP strain, 3 h; 100 means same as DMSO wells; GFP response vs DMSO, % at 10 µM; actives 0.065% (n = 320,000);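 active means GFP response relative to DMSO above a set limit, near the screen mean plus 3 SD, cut at about 150% in these data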;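 further: ratio of well median GFP fluorescence to mean of DMSO wells on the plate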
VLA-4 inh: inhibition in human VLA-4 binding assay, primary screen, VLA-4 allosteric modulator project, MLPCN library, flow cytometry, VLA-4 expressing cells. ligand binding flow cytometry. actives 0.2% (n = 330,000). AID 2557, 2010. inhibition, % (about 7 µM as worked out from the volumes in the protocol); in the data active means inhibition above about 50%
Target sequence (P13612 whole entry, looked up): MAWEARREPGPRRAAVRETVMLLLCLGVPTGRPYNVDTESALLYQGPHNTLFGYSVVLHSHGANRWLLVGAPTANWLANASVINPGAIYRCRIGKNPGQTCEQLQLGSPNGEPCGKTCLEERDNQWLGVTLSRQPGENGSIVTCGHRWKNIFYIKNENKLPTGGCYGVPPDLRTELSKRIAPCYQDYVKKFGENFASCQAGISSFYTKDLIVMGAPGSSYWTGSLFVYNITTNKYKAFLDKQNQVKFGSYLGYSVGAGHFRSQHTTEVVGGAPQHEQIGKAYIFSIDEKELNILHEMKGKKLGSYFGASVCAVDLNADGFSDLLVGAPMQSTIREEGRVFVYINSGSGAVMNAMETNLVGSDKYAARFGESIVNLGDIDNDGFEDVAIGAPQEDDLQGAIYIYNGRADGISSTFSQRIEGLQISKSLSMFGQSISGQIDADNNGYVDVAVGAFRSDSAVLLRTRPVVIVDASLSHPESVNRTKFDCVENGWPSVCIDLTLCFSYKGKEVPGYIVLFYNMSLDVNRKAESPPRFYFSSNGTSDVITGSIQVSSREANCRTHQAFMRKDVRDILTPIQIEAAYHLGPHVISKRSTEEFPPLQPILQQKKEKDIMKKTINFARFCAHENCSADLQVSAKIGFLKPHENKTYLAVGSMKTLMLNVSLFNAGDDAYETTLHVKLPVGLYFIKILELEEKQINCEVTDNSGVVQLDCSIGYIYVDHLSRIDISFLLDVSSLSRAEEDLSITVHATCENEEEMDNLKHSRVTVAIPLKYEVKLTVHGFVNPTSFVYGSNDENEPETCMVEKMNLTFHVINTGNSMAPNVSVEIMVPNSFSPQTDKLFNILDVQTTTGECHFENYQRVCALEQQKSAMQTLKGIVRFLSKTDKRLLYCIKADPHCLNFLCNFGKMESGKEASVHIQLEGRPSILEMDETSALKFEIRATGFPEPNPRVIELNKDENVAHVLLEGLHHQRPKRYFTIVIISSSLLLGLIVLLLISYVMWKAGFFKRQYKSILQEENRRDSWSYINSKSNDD
MEP2-GFP yeast: modulators of MEP2-GFP levels in yeast, primary screen, S. cerevisiae, multiplex flow cytometry, MLPCN library | S. cerevisiae MEP2-GFP strain, 3 h; 100% = DMSO control level | GFP response vs DMSO, % at 10 µM | actives 0.51% (n = 330,000) | AID 2016, 2009;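 active means GFP response versus DMSO above a set limit, roughly screen mean plus 3 SD, cut at about 180% in these data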;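 further: median GFP fluorescence of the barcode-gated MEP2-GFP cells per well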
LAP4 TOR yeast: modulators of LAP4-GFP expression in yeast, primary screen, S. cerevisiae, multiplex flow cytometry, MLPCN library; actives 0.34% (n = 320,000); AID 2023, 2009; GFP response vs DMSO, % at 10 µM; 3 h; median GFP as percent of DMSO wells;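 active means GFP response vs DMSO above a set limit, about the screen mean plus 3 SD, cut at about 150% in these data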
VLA-4 mod pick: retest of VLA-4 allosteric modulators, confirmation, cell-based, cherry-picked plates, U937, HUTS-21 LIBS antibody; inhibition, % at 6.7 µM; shares compounds with VLA-4 inh; U937 cells, HUTS-21 LIBS mAb binding, flow cytometry; LDV ligand present at threefold Kd; actives 2% (n = 1,300); in the data active means inhibition above about 40%;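 further: 0% = ligand without compound and 100% = no ligand background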
An asterisk follows results filed as active; ? = inconclusive; nt = no result given.

SMILES | AGP1-GFP MLPCN | RPL19A-GFP yeast | CIT2 TOR yeast | VLA-4 inh | MEP2-GFP yeast | LAP4 TOR yeast | VLA-4 mod pick
CCOc1ccc(NC(=O)CN(C)C(=O)c2ccc(COc3ccccc3)o2)cc1OCC | 105 | 100 | 103 | 54* | 108 | 101 | -5
COc1ccc(-c2noc(CCC(=O)NCCCN3CCN(c4ccc(F)cc4)CC3)n2)cc1 | 102 | 99 | 96 | 57* | 96 | 97 | -6
CC1CCc2[nH]c3ccc(C(=O)N4CCCC(C(F)(F)F)C4)cc3c2C1 (centres undefined) | 110 | 97 | 98 | 7 | 102 | 114 | nt
O=C(CCNS(=O)(=O)c1ccccc1F)OCc1ccccc1Cl | 103 | 104 | 102 | -8 | 99 | 99 | nt
O=C(Cn1c(=O)oc2ccccc21)NCCc1ccccc1 | 93 | 102 | 94 | -1 | 97 | 92 | 8
CCN1C(=O)Cc2cc(S(=O)(=O)NCCc3ccccc3)ccc21 | 93 | 102 | 102 | 3 | 105 | 86 | 5
COCCNc1nc(-c2cc(-c3ccc(Cl)cc3)on2)cc(C(C)C)n1 | 98 | 97 | 88 | 21 | 96 | 104 | nt
O=C(COC(=O)CSc1ccc([N+](=O)[O-])cc1)NCCCc1ccccc1 | 100 | 98 | 103 | -7 | 98 | 94 | nt
COc1ccc(OC)c(CN2CCN(C(=O)CNC(=O)c3ccc(C(C)(C)C)cc3)CC2)c1 | 105 | 102 | 106 | 7 | 102 | 102 | nt
Cc1ccccc1NC(=O)CN(C)S(=O)(=O)c1ccc(-c2ccc(=O)[nH]n2)s1 | 97 | 100 | 97 | 0 | 104 | 95 | nt
CCCS(=O)(=O)N1CCC(C(=O)NC2CCC(C)CC2)CC1 (centres undefined) | 106 | 99 | 105 | 93* | 110 | 103 | -1
CCCCn1c(N)c(N(CC(C)C)C(=O)CCS(=O)(=O)c2ccc(C)cc2)c(=O)[nH]c1=O | 108 | 96 | 103 | 21 | 100 | 112 | nt
COC(=O)c1cc(C(=O)Nc2nnc(CC(C)(C)C)s2)cc([N+](=O)[O-])c1 | 98 | 99 | 97 | 51* | 103 | 101 | -1
Cc1ccccc1C(=O)N=c1c(C#N)cc2c(=O)n3cccc(C)c3nc2n1Cc1ccco1 | 27 | 110 | ? | -6 | 109 | 106 | nt
NS(=O)(=O)c1cccc(NC(=O)Nc2ccccc2)c1 | 95 | 95 | 95 | -7 | 93 | 98 | 11
CCOCCCNC(=O)c1cc(Nc2ccc(OC)cc2OC)nc2ccccc12 | 95 | 102 | 95 | 3 | 105 | 98 | nt
COc1ccc(S(=O)(=O)Nc2c(F)cccc2F)cc1 | 102 | 104 | 113 | 23 | 105 | 106 | 1
COC(=O)c1c(C(=O)OC)c(-c2ccc(F)cc2)n2c1CS(=O)(=O)C2 | 102 | 107 | 103 | 41 | 106 | 91 | -13
CCNc1nc2c(c(=O)n(C)c(=O)n2C)n1Cc1ccc(Cl)cc1 | 102 | 100 | 96 | 57* | 98 | 101 | 5
Cc1ccc(S(=O)(=O)N(C)C)cc1NC(=O)CCCNC(=O)c1ccc(Cl)cc1 | 94 | 97 | 95 | 2 | 102 | 95 | nt
O=C(c1cc(-c2ccco2)nc2ccccc12)N1CCN(Cc2ccccc2)CC1 | 106 | 102 | 104 | 5 | 102 | 103 | -3
COC(=O)Cn1cnc2c(cnn2-c2ccc(C)cc2)c1=O | 75 | 99 | 74 | 2 | 99 | 88 | nt
CC(=O)c1ccccc1NS(=O)(=O)c1ccccc1Cl | 106 | 106 | 101 | -3 | 106 | 107 | 4
CCCCc1cc(C(=O)Cc2ccccn2)c(O)cc1O | 103 | 104 | 102 | -2 | 107 | 92 | nt
Nc1nc(CN2CCN(c3ccccc3F)CC2)nc(Nc2ccccc2)n1 | 106 | 100 | 100 | 76* | 109 | 110 | 0
SMILES | AGP1-GFP MLPCN | RPL19A-GFP yeast | CIT2 TOR yeast | VLA-4 inh | MEP2-GFP yeast | LAP4 TOR yeast | VLA-4 mod pick
CCOC(=O)CNC(=O)c1ccc2[nH]c3ccccc3c2c1 | 93 | 100 | 98 | 44 | 98 | 102 | -5
Cc1cccc(C)c1NC(=O)Cn1cc(C=O)c2ccccc21 | 101 | 101 | 103 | 5 | 104 | 93 | 8
O=C(NN=Cc1ccccc1C(=O)O)c1ccc(NS(=O)(=O)c2cccs2)cc1 | 108 | 102 | 103 | 11 | 113 | 114 | nt
CC1(NC(=O)Cc2csc(-c3cccc(Cl)c3)n2)CCS(=O)(=O)C1 (centres undefined) | 90 | 93 | 98 | -4 | 107 | 107 | nt
CCOC(=O)c1ccc(NC(=O)c2ccccc2)cc1 | 94 | 102 | 94 | 0 | 104 | 112 | nt
COc1ccc(-c2nnc(SCc3ccccc3F)o2)cc1OC | 104 | 94 | 110 | 95* | 108 | 108 | 5
CC(C)C(NC(=O)OCc1ccccc1)C(=O)NCc1ccc(C(=O)O)cc1 (centres undefined) | 83 | 108 | 84 | 3 | 106 | 101 | nt
COc1cc2c(cc1OC)C(C)N(CCN1C(=O)c3ccccc3C1=O)CC2 (centres undefined) | 103 | 103 | 105 | 44 | 108 | 99 | -7
COc1ccc(N/C(=N/c2nc(C)cc(C)n2)NC(=O)c2ccccc2)cc1 | 118 | 106 | 103 | 0 | 105 | 111 | nt
Cc1nc(SC(C)C(=O)Nc2c(C)n(C)n(-c3ccccc3)c2=O)nc(C)c1C (centres undefined) | 93 | 93 | 86 | 21 | 97 | 91 | nt
O=C(O)CCC(NC(=O)c1cncc(O)c1)C(=O)O (centres undefined) | 99 | 102 | 102 | 4 | 99 | 105 | nt
Cc1cccc(-n2c(Cc3cc(=O)[nH]c(=O)[nH]3)nnc2SCC(=O)N2CCCCC2)c1 | 101 | 98 | 101 | 54* | 99 | 99 | 10
O=C(c1ccco1)N1CCN(C(=O)c2cc(-c3ccccn3)nc3ccc(Cl)cc23)CC1 | 106 | 103 | 97 | -8 | 106 | 104 | -10
Cc1ccc(Oc2cnc3ccccc3n2)cc1 | 102 | 91 | 88 | 53* | 96 | 95 | -5
O=c1c2[nH]c3cccc(Cl)c3c2ncn1CC1CCCO1 (centres undefined) | 100 | 95 | 88 | -21 | 95 | 101 | 9
CCCOc1c(OC)cccc1C1CC(=O)Nc2cc3c(cc21)OCCO3 (centres undefined) | 107 | 103 | 98 | 10 | 102 | 107 | 5
